Source: PubChem
Most compounds without a hit are left out; they make up all but 4.8% or so of the library.
DAX1 inh-1 = DAX1 (NR0B1) inhibitors, primary screen, cell-based, HEK293, Gal4-DAX1, luciferase luminescence. inhibition, % at 6.75 µM. AID 504766, 2011. 0.99% of 340,000 active. HEK293 Gal4-DAX1 luciferase reporter;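 active = inhibition above the mean over all tested compounds plus 3 SD, cut at about 4.2% in these data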;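 note: 0% = DAX1-transfected cells with DMSO and 100% = empty-vector control cells with DMSO; inhibition shows as a rise in luminescence from relieved DAX1 repression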
Target sequence (P51843 207-470 limits assumed): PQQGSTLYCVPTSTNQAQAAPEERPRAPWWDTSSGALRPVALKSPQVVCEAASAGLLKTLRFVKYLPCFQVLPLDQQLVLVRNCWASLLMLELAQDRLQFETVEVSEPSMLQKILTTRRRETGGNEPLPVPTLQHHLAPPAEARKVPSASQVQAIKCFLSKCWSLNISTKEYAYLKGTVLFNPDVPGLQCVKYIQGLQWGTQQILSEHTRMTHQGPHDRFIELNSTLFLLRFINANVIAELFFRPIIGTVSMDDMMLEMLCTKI
hcDAF12 agonist = H. contortus DAF-12 nuclear receptor activators, primary screen, cell-based, luminescence, HEK293, lit1-tk-luc reporter; activation, % at 6.8 µM; 1.4% of 370,000 active; AID 652067, 2013; HEK293 hcDAF-12 lit1-tk-luc reporter; 0% DMSO, 100% Δ7-dafachronic acid;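 active = activation above the mean of all tested compounds plus 3 SD, cut at about 5.5% in these data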;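 note: 100% = response to 3 µM Δ7-dafachronic acid high control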
ssDAF-12 act = S. stercoralis DAF-12 nuclear receptor activators, primary screen, cell-based, luminescence, HEK293, GRIP1 co-expression, lit1-tk-luc | Nuclear hormone receptor DAF-12 (Strongyloides stercoralis) | HEK293 ssDAF-12/GRIP1 lit1-tk-luc reporter; % of 3 µM dafachronic acid response | activation, % at 6.8 µM | 1% of 370,000 active | AID 652126, 2013;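 active = activation above the mean over all tested compounds plus 3 SD, cut at about 0.9% in these data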;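 note: 0% = DMSO-only wells and 100% = 3 µM delta7-dafachronic acid wells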
hgDAF12 agonist = H. glycines DAF-12 receptor agonists, primary screen, cell-based, luminescence, HEK293, GAL4 fusion, UAS-luciferase. Nuclear hormone receptor DAF-12 (Heterodera glycines), GAL4 fusion. HEK293 GAL4-hgDAF12 UAS-luciferase reporter, agonist luminescence; normalized to butyrate control. activation, % at 6.8 µM. 1.8% of 370,000 active;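 active = activation above a cutoff set at the mean of all screened compounds plus 3 SD, cut at about 10% in these data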;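 note: 0% = DMSO wells and 100% = sodium butyrate wells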
DAX1 inh-2 = DAX1 (NR0B1) inhibitors on StAR promoter, primary screen, cell-based, luminescence, SF-1 (NR5A1), full-length DAX-1; HEK293T StAR-luciferase reporter, SF-1/DAX-1 repression relief; inhibition, % at 6.8 µM; 1.1% of 370,000 active; AID 652010, 2013;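 active = inhibition above the mean over all tested compounds plus 3 SD, cut at about 3.6% in these data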;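 note: 0% = DAX-1 cells with DMSO and 100% = cells lacking DAX-1 with DMSO; higher inhibition means more luminescence from relief of DAX-1 repression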
SMARCA2 act = SMARCA2 (BRM) function activators, primary screen, cell-based, luminescence, high throughput; MG213 cells, MMTV-luciferase reporter, dexamethasone, overnight; activation, % at 9.1 µM; 1% of 370,000 active; AID 652017, 2013; in the data active = activation above about 7.8%;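 note: 0% = vehicle wells and 100% = reference activator wells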
LXR ag = LXR agonists, Gal4 luciferase reporter, confirmation, counter-screen for hcDAF-12 agonist project, cell-based, luminescence, HEK293, H. contortus campaign; HEK293 Gal4-LXR tk-luc reporter, 24 h; normalized: DMSO 0%, positive control 100%; 3,400 tested, under 10 active; AID 743027, 2013; shares compounds with hcDAF12 agonist; activation, % at 6.8 µM;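 active = mean percent activation of the reporter above a cutoff set as the average over tested compounds plus their standard deviation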
Target sequence (P55055 whole entry, looked up, the tested form may be a part): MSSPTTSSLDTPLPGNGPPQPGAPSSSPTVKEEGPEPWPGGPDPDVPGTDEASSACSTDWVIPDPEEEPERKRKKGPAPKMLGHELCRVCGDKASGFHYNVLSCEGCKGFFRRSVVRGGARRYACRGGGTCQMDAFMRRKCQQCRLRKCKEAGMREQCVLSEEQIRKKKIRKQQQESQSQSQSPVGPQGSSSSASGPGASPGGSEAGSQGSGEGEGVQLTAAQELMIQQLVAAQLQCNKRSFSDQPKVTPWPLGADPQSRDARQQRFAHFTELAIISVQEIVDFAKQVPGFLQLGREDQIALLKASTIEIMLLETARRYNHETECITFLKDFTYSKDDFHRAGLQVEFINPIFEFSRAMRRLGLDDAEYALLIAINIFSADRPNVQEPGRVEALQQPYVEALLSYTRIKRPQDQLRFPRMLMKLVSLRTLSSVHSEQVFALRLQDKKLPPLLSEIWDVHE
hcDAF12 conf = H. contortus DAF-12 receptor agonists, confirmation, cell-based, luminescence, HEK293, lit1-tk-luc, triplicate. shares compounds with hcDAF12 agonist. HEK293 hcDAF-12 lit1-tk-luc reporter; % of Δ7-dafachronic acid response. activation, % at 6.8 µM. 61% of 3,400 active. AID 743032, 2013;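 active = mean activation across triplicate tests above the threshold derived from the earlier primary screen, cut at about 5.5% in these data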;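 note: 0% = DMSO only wells and 100% = 3 µM Δ7-dafachronic acid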
Numbers without * were called inactive; / = not tested or not shown.

SMILES | DAX1 inh-1 | hcDAF12 agonist | ssDAF-12 act | hgDAF12 agonist | DAX1 inh-2 | SMARCA2 act | LXR ag | hcDAF12 conf
COc1ccc(C(=O)Nc2nnc(-c3cccs3)s2)cc1 | 1.5 | 6.8* | 1.3* | 9.5 | 2.2 | 4.8 | 1.6 | 17.0*
CN(C)c1ccc(/C=N/Nc2nc3ccccc3o2)cc1 | -1.1 | 7.7* | 0.9 | 10.3 | 1.8 | 2.2 | 1.1 | 5.4
CC(=O)C1=C(C)N(Cc2ccc(F)cc2)C(=S)NC1c1ccc(Br)cc1 (stereo unspecified) | / | -1.2 | -1.6 | -2.4 | -0.1 | -4.1 | / | /
CCc1nc2oc3ccccc3c(=O)c2c(=O)n1-c1ccc(C)cc1 | / | 11.6* | 4.0* | 11.2* | 2.6 | 4.4 | 1.2 | 13.8*
COc1cc(NC(=O)c2cc(-c3ccco3)on2)c(OC)cc1Cl | 2.3 | 6.6* | -0.4 | 4.0 | 0.7 | -1.6 | 0.1 | 7.7*
CCCCNC(=O)C[C@H]1C[C@@]2(C(=O)OC)C(=C[C@H](C(C)C)O[C@@H]2C2CC2)N(Cc2ccc(Cl)cc2Cl)C1=O | / | 2.1 | -0.2 | -2.0 | -0.3 | -1.6 | / | /
COc1ccc(OC)c(NC(=O)COC(=O)/C=C/c2ccccc2Cl)c1 | -0.8 | 7.1* | -1.5 | 0.8 | -0.1 | -0.1 | -0.2 | 0.4
COc1cccc(-c2nnc(SCC(=O)N3CCOCC3)o2)c1 | 0.1 | 1.2 | -0.3 | 5.9 | 0.9 | 2.1 | / | /
CCCC[C@H]1C2CC(OC(=O)Nc3cccc(Cl)c3)C(C2)[C@H]2CCCCN21 (stereo partly specified) | / | 0.2 | -1.6 | 2.0 | -0.4 | -3.3 | / | /
O=C(NNc1nc2cc3c(cc2s1)OCCO3)c1ccccc1 | 1.1 | 2.4 | -0.8 | 5.9 | 1.1 | 0.8 | / | /
S=C(NCCN1CCOCC1)Nc1ccc(Br)cc1 | -0.8 | 6.9* | 0.2 | -1.2 | -0.1 | -1.4 | -0.3 | 0.9
Cc1cc(C)cc(OC(C)CCN2CCC(C(O)(c3ccccc3)c3ccccc3)CC2)c1 (stereo unspecified) | / | 0.8 | -1.4 | 3.0 | -0.1 | -4.5 | / | /
O=C(CCn1c(=S)oc2ccccc21)Nc1cccc(F)c1 | -0.9 | 7.5* | -1.3 | -0.7 | -0.2 | -4.4 | -0.6 | -1.6
Oc1c(C=Nc2ccccc2Cl)[nH]c2ccccc12 | 1.6 | 14.8* | 1.1* | 13.6* | 2.3 | 7.5 | 0.5 | 8.9*
O=C(Nc1nc2ccccc2s1)c1c(F)cccc1Cl | 3.1 | 1.2 | 0.2 | 7.8 | 0.8 | 0.3 | / | /
CNC(=O)c1ccccc1C1(O)c2ccccc2CCc2ccccc21 | / | -0.5 | -0.8 | -0.7 | 0.5 | -0.9 | / | /
CS(=O)(=O)c1ccccc1C(=O)Nc1ccc(-c2nc3ccccc3[nH]2)cc1 | 0.6 | 1.7 | -1.1 | 8.3 | 0.2 | 7.7 | / | /
Cn1c(CNc2ccccc2)nc2ccccc21 | 1.6 | 8.7* | 1.1* | 10.3 | 1.6 | 5.7 | 0.4 | 6.9*
O=C(O)Cc1sc(Nc2ccccc2)nc1-c1cccs1 | 7.8* | 6.9* | -0.1 | 10.2 | 1.2 | 2.0 | 0.3 | 4.1
CCCCN1CCN(C2=Nc3ccccc3Sc3ccccc32)CC1 | / | -2.3 | -1.4 | 1.9 | 0.4 | -5.9 | / | /
COCCCNc1nc2c(-c3cccc(C)c3)nnn2c2ccccc12 | 0.3 | 6.9* | -0.3 | 3.1 | -0.7 | 4.8 | -0.3 | 2.1
O=C(CCc1nnc(Cc2c[nH]c3ccccc23)o1)NCCC1CCCCO1 (stereo unspecified) | 1.1 | 6.8* | 0.4 | 5.8 | 0.1 | 4.9 | -0.2 | 1.8
CCCCOCC1CN(CCCC)S(=O)(=O)c2c(cccc2N2CCCCC2)O1 (stereo unspecified) | / | 0.1 | -1.3 | -0.8 | 0.4 | -3.1 | / | /
Cc1ccc(O)c(C(=O)/C=C/c2ccc3c(c2)OCCCO3)c1 | -0.5 | 1.4 | -1.0 | 5.7 | 0.3 | 1.1 | / | /
Cc1ccc2nc(NC(=S)NC(=O)c3cccs3)sc2c1 | 2.4 | 7.2* | 0.9* | 11.2* | 1.3 | 5.6 | 1.2 | 15.4*
SMILES | DAX1 inh-1 | hcDAF12 agonist | ssDAF-12 act | hgDAF12 agonist | DAX1 inh-2 | SMARCA2 act | LXR ag | hcDAF12 conf
CN(CCO)c1cccc2c1S(=O)(=O)N(Cc1cn(Cc3cccc(F)c3)nn1)Cc1ccccc1O2 | / | -3.0 | -1.0 | -0.6 | -0.4 | 2.6 | / | /
O=C(c1cccs1)N(C(=O)c1cccs1)c1ccc(Br)cn1 | 1.6 | 2.8 | 0.0 | 9.8 | 1.5 | 3.9 | / | /
CCc1noc(C)c1C(=O)N(CC)CC(=O)Nc1ccccc1C(F)(F)F | 1.2 | 0.4 | -0.6 | 0.9 | 0.6 | -1.6 | / | /
c1ccc(-c2cc3cc4c(cc3cn2)OCO4)cc1 | 2.9 | 8.1* | 1.4* | 12.8* | 1.6 | 5.3 | 1.6 | 8.5*
O=C1CCCC2=C1Sc1ccccc1N2 | / | 7.8* | -1.1 | -0.6 | -0.2 | -5.2 | -0.2 | 4.4
CCn1ncc(/C=N/NC(=O)c2cc(Cl)ccc2OC)c1C | 0.0 | 8.3* | -0.7 | 0.3 | -0.2 | -1.0 | -0.2 | 0.9
Cc1cc(NC(=O)Cc2c(C)[nH]c3ccccc23)ccc1Oc1cccnc1 | / | 1.8 | -0.2 | -0.4 | -0.3 | -2.3 | / | /
Cc1ccc2cccc(OCCCOc3ccccc3F)c2n1 | 0.2 | -3.3 | -0.7 | -0.2 | -0.5 | -2.9 | / | /
O=C(c1ccc2c(c1)OCO2)N1CCc2ccccc21 | -1.7 | 7.1* | 1.1* | 3.3 | 0.6 | 1.7 | 0.1 | 3.6
Cc1cc(C)cc(C(=O)Oc2cc(C)[nH]c(=O)c2[N+](=O)[O-])c1 | 1.1 | 8.5* | -1.4 | 0.1 | 0.0 | -1.4 | -0.2 | 1.0
CCOC(=O)c1ccc(NC(=O)c2cc3ccccc3o2)cc1 | -0.2 | -1.1 | -1.3 | 8.7 | -0.2 | 2.0 | / | /
COc1ccc(CSc2nnnn2-c2ccccc2)cc1 | 1.0 | -1.4 | -1.1 | -0.9 | -1.1 | 0.0 | / | /
